Test results from PubChem BioAssay (EPA / NIEHS).
Active and inactive are the calls of the source. The calls were made as follows: active = hit-call score of the fitted dose curve at least 0.9, where 1 is the maximum; inactive = score below 0.9.

What was measured:
Settings in all cases: mRNA level, 48 h; actives raise or lower the signal
[1] = read-out: Hypoxia-inducible factor 1-alpha (Homo sapiens) (UniProt Q16665); assay: LTEA_HepaRG_HIF1A: Life Technologies and Expression Analysis (LTEA) Assay for Hypoxia-inducible factor 1 (HIF1A) Trancription factor using HepaRG (AID 2283503)
Outline: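 HepaRG, 48 h exposure, 8-pt half-log series from 100 uM, 0.5% DMSO vehicle, duplicates. Readout: HIF1A transcript by qRT-PCR (Fluidigm array), housekeeping-normalised. Bidirectional curve fit vs DMSO baseline.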

[2] = read-out: 3-Hydroxy-3-Methylglutaryl-CoA Synthase 2 (HMGCS2), HMGCS2 (gene 3158); assay: LTEA_HepaRG_HMGCS2: Life Technologies and Expression Analysis (LTEA) Assay for 3-Hydroxy-3-Methylglutaryl-CoA Synthase 2 (HMGCS2) using HepaRG (AID 2283504)
Outline: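 HepaRG, plated 48 h then switched to serum-free induction media; cmpd 8-pt, max 100 uM, 1/2-log, 0.5% DMSO, n=2, 48 h. HMGCS2 mRNA by Fluidigm TaqMan qRT-PCR, ACTB/GAPDH/POLR2A norm; bidirectional fit vs DMSO.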

[3] = read-out: HGF (gene 3082); assay: LTEA_HepaRG_HGF: Life Technologies and Expression Analysis (LTEA) Assay for Hepatocyte Growth Facto (HGF) using HepaRG (AID 2283505)
Outline: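 Read-out is HGF transcript level by qRT-PCR, normalized to three housekeeping genes, fitted bidirectionally against 0.5% DMSO vehicle. Human HepaRG cells received test chemicals for 48 h at up to 100 uM.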

[4] = read-out: Insulin Like Growth Factor 1 (IGF1), IGF1 (gene 3479); assay: LTEA_HepaRG_IGF1: Life Technologies and Expression Analysis (LTEA) Assay for Insulin Like Growth Factor 1 (IGF1) using HepaRG (AID 2283506)
Outline: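 Using human HepaRG liver cells, IGF1 transcript induction or suppression is measured 48 h after dosing across eight concentrations capped at 100 uM. Values derive from bidirectional concentration-response fitting with DMSO as baseline.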

[5] = read-out: Intercellular Adhesion Molecule 1 (ICAM1), ICAM1 (gene 3383); assay: LTEA_HepaRG_ICAM1: Life Technologies and Expression Analysis (LTEA) Assay for Intercellular Adhesion Molecule 1 (ICAM1) using HepaRG (AID 2283507)
Outline: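 Readout is qRT-PCR mRNA level, normalized to three housekeeping genes and fitted bidirectionally against 0.5% DMSO vehicle. Human HepaRG cultures received compound for 48 h, top concentration 100 uM with half-log dilutions.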

[6] = read-out: Insulin-like growth factor-binding protein 1 (IGFBP1), IGFBP1 (gene 3484); assay: LTEA_HepaRG_IGFBP1: Life Technologies and Expression Analysis (LTEA) Assay for Insulin-like growth factor-binding protein 1 (IGFBP1) using HepaRG (AID 2283508)
Outline: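 Thawed HepaRG cells are plated for 48 h, switched to serum-free induction medium, then dosed in duplicate for another 48 h (100 uM top, half-log steps). Lysates in RLT go to qRT-PCR, and gain or loss of signal is fitted relative to vehicle.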

[7] = read-out: Interleukin 6 (IL6), IL6 (gene 3569); assay: LTEA_HepaRG_IL6: Life Technologies and Expression Analysis (LTEA) Assay for Interleukin 6 (IL6) using HepaRG (AID 2283509)
Outline: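 Differentiated human HepaRG cells, plated 48 h then switched to serum-free induction medium, were exposed in duplicate for 48 h to eight half-log concentrations up to 100 uM in 0.5% DMSO. IL6 mRNA measured by qRT-PCR, normalized to ACTB/GAPDH/POLR2A.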

[8] = read-out: Interleukin 6 Receptor (IL6R), IL6R (gene 3570); assay: LTEA_HepaRG_IL6R: Life Technologies and Expression Analysis (LTEA) Assay for Interleukin 6 Receptor (IL6R) using HepaRG (AID 2283510);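 as to AC50: TaqMan qRT-PCR signal normalized to ACTB GAPDH and POLR2A housekeeping genes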
Outline: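 Concentration-response in human liver HepaRG cells: eight concentrations from 100 uM downward by half-logs, 48 h exposure, 0.5% DMSO vehicle. IL6R mRNA change measured by qRT-PCR and fitted in both directions relative to vehicle.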

[9] = read-out: Potassium channel subfamily K member 1 (KCNK1), KCNK1 (gene 3775); assay: LTEA_HepaRG_KCNK1: Life Technologies and Expression Analysis (LTEA) Assay for Potassium channel subfamily K member 1 (KCNK1) using HepaRG (AID 2283511)
Outline: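 Differentiated human HepaRG cells in serum-free induction medium were exposed in duplicate for 48 h to 8 half-log concentrations up to 100 uM in 0.5% DMSO. KCNK1 mRNA was measured by TaqMan qRT-PCR, normalized to ACTB, GAPDH and POLR2A, and fitted bidirectionally versus DMSO.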

[10] = read-out: Keratin 19 (KRT19), KRT19 (gene 3880); assay: LTEA_HepaRG_KRT19: Life Technologies and Expression Analysis (LTEA) Assay for Keratin 19 (KRT19) using HepaRG (AID 2283512)
Outline: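 KRT19 transcript levels, measured by Fluidigm qRT-PCR against three housekeeping genes, are fitted for gain or loss of signal relative to DMSO. Human HepaRG cells receive test chemicals (top 100 uM, half-log steps, 0.5% DMSO) for 48 hours.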

[11] = read-out: JUN Transcription Factor, JUN (gene 3725); assay: LTEA_HepaRG_JUN: Life Technologies and Expression Analysis (LTEA) Assay for JUN Transcription Factor using HepaRG (AID 2283513)
Outline: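 Human HepaRG liver cells receive test chemicals in 0.5% DMSO for 48 h across an eight-point range topping at 100 uM. Expression changes in JUN are scored in both directions against the DMSO vehicle.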

[12] = read-out: Lipase C (LIPC), LIPC (gene 3990); assay: LTEA_HepaRG_LIPC: Life Technologies and Expression Analysis (LTEA) Assay for Lipase C (LIPC) using HepaRG (AID 2283514)
Outline: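 Differentiated human HepaRG cells in serum-free induction medium were exposed in duplicate for 48 h to eight concentrations (top 100 uM, half-log steps, 0.5% DMSO). LIPC mRNA was quantified by TaqMan qRT-PCR, normalized to ACTB, GAPDH and POLR2A, with bidirectional fitting versus DMSO.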

[13] = read-out: Lipoprotein lipase (LPL), LPL (gene 4023); assay: LTEA_HepaRG_LPL: Life Technologies and Expression Analysis (LTEA) Assay for Lipoprotein lipase (LPL) using HepaRG (AID 2283515)
Outline: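 Differentiated human HepaRG cells in serum-free induction medium were exposed in duplicate for 48 h to eight half-log concentrations (top 100 uM) in 0.5% DMSO. LPL mRNA was quantified by TaqMan qRT-PCR, normalized to ACTB, GAPDH and POLR2A.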

[14] = read-out: MicroRNA 122 (MIR122), gene 406906; assay: LTEA_HepaRG_MIR122: Life Technologies and Expression Analysis (LTEA) Assay for MicroRNA 122 (MIR122) using HepaRG (AID 2283516); also: the transcript read is the microRNA miR-122
Outline: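 HepaRG, 48 h exposure, 8-pt half-log from 100 uM, 0.5% DMSO; TaqMan qRT-PCR; bidirectional fit vs DMSO.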

[15] = read-out: MYC, MYC (gene 4609); assay: LTEA_HepaRG_MYC: Life Technologies and Expression Analysis (LTEA) Assay for MYC using HepaRG (AID 2283518)
Outline: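 HepaRG, ~100,000 cells/well, collagen I; 48 h plating; serum-free induction medium; 48 h dosing, duplicate, 100 uM top, half-log, 0.5% DMSO; total RNA → qRT-PCR MYC; gain/loss fit vs DMSO.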

[16] = read-out: matrix metalloproteinase-3 (MMP3), MMP3 (gene 4314); assay: LTEA_HepaRG_MMP3: Life Technologies and Expression Analysis (LTEA) Assay for matrix metalloproteinase-3 (MMP3) using HepaRG (AID 2283519)
Outline: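 Differentiated human HepaRG cells, plated 48 h on collagen I, were exposed in duplicate for 48 h in serum-free induction medium to eight half-log concentrations up to 100 uM in 0.5% DMSO. MMP3 mRNA was quantified by TaqMan qRT-PCR, normalised to ACTB, GAPDH and POLR2A.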

[17] = read-out: Protein phosphatase 2A (PPP2R4), PTPA (gene 5524); assay: LTEA_HepaRG_PPP2R4: Life Technologies and Expression Analysis (LTEA) Assay for Protein phosphatase 2A (PPP2R4) using HepaRG (AID 2283522)
Outline: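 Gene-expression endpoint in HepaRG hepatic cells: 48 h treatment across eight half-log concentrations up to 100 uM in 0.5% DMSO. PPP2R4 mRNA by qRT-PCR, normalized to three endogenous control genes.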

[18] = read-out: matrix metalloproteinase-10 (MMP10), MMP10 (gene 4319); assay: LTEA_HepaRG_MMP10: Life Technologies and Expression Analysis (LTEA) Assay for matrix metalloproteinase-10 (MMP10) using HepaRG (AID 2283517)
Outline: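 HepaRG, collagen I, ~100,000 cells/well; serum-free induction medium; 48 h exposure, duplicate, 8-pt half-log to 100 uM, 0.5% DMSO. Readout: TaqMan qRT-PCR, normalized to ACTB/GAPDH/POLR2A; bidirectional fit vs DMSO.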

[19] = read-out: Paternally Expressed 10 (PEG10), PEG10 (gene 23089); assay: LTEA_HepaRG_PEG10: Life Technologies and Expression Analysis (LTEA) Assay for Paternally Expressed 10 (PEG10) using HepaRG (AID 2283520);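 as to AC50: PEG10 transcript by qRT-PCR normalised to ACTB GAPDH and POLR2A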
Outline: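 Chemicals tested on HepaRG cells for 48 h, highest concentration 100 uM. PEG10 expression assessed by qRT-PCR relative to DMSO control.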

[20] = read-out: Nuclear factor NF-kappa-B p105 subunit (Homo sapiens) (UniProt P19838); assay: LTEA_HepaRG_NFKB1: Life Technologies and Expression Analysis (LTEA) Assay for Nuclear Factor Kappa B Subunit 1 (NFKB1) using HepaRG (AID 2283521);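 also: TaqMan qRT-PCR transcript normalised to ACTB GAPDH and POLR2A housekeeping genes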
Outline: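 Differentiated human HepaRG cells were exposed for 48 h in serum-free induction medium to eight concentrations (top 100 uM, half-log steps, 0.5% DMSO), in duplicate. NFKB1 mRNA was measured by TaqMan qRT-PCR, normalized to ACTB/GAPDH/POLR2A, and fitted bidirectionally against DMSO.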

Measured: AC50

Hypoxia-inducible factor 1-alpha (Homo sapiens), sequence (Q16665 whole entry, looked up): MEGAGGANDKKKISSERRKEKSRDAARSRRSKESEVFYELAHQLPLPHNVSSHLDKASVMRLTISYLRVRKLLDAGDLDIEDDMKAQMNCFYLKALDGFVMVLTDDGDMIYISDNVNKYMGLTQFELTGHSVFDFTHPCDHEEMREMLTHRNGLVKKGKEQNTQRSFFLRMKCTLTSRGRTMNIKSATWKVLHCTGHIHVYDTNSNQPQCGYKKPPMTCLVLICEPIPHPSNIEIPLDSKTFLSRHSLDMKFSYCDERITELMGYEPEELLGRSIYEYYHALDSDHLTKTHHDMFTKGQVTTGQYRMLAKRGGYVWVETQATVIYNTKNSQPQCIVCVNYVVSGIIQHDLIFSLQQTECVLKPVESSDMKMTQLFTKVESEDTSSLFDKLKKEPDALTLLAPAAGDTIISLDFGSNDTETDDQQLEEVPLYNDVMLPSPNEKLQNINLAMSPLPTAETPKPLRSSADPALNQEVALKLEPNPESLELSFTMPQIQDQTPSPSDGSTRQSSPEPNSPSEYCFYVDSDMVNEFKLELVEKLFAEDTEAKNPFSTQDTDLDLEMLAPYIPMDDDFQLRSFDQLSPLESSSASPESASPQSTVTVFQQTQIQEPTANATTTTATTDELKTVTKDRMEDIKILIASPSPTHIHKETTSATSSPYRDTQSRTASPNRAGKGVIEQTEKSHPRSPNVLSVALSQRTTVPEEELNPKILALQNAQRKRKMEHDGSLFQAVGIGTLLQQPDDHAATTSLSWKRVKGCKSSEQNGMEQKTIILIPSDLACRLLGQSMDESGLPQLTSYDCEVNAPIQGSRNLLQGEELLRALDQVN
Nuclear factor NF-kappa-B p105 subunit (Homo sapiens), sequence (P19838 whole entry, looked up): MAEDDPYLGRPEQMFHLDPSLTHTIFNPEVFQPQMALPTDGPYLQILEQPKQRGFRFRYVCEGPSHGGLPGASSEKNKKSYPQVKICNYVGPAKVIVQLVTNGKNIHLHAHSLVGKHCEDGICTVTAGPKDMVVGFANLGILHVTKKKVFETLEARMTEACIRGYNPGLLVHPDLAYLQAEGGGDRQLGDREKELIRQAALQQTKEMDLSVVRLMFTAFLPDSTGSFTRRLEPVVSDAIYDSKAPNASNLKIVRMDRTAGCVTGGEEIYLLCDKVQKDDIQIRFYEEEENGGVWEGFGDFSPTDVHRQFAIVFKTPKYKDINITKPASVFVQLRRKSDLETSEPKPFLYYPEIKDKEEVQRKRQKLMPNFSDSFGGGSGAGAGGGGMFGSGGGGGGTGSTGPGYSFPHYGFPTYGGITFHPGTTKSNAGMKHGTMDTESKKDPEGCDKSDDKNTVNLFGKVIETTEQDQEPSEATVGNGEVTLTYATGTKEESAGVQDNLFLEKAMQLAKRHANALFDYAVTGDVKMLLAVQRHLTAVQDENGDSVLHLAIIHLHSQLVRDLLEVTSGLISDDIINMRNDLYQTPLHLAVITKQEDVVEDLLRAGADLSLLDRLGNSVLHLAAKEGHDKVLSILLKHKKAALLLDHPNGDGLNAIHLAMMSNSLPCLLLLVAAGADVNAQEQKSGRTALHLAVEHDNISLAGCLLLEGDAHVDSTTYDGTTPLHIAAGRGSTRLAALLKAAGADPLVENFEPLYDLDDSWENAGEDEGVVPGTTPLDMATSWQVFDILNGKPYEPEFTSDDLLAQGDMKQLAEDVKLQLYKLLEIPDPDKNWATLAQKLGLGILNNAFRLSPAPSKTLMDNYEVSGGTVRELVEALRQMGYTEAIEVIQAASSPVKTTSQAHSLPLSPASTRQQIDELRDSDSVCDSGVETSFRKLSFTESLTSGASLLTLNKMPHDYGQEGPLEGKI

C[Si](Cn1cncn1)(c1ccc(F)cc1)c1ccc(F)cc1
active: [2] 47.6 µM | [4] 50 µM | [5] 81.1 µM | [6] 67.7 µM | [7] 92.6 µM | [9] 50 µM | [12] 26.7 µM | [13] 50 µM | [14] 61.4 µM | [15] 68.1 µM | [16] 11.6 µM
inactive: [1] | [3] | [8] | [10] | [11] | [17]

CC(=NC#N)N(C)Cc1ccc(Cl)nc1
inactive: all assays above

COP(=O)(OC)OC(Br)C(Cl)(Cl)Br (stereo not given)
active: [7] 50 µM
not listed: [14] | [19] | [20]
inactive: all other assays above

CC1(C(=O)Nc2ccc(O)c(Cl)c2Cl)CCCCC1
not listed: [6]
inactive: all other assays above

CON=C(C(=O)OC)c1ccccc1CON=C(C)c1cccc(C(F)(F)F)c1
active: [4] 50 µM
not listed: [18] | [19]
inactive: all other assays above

O=[N+]([O-])c1cc(C(F)(F)F)c(Cl)c([N+](=O)[O-])c1Nc1ncc(C(F)(F)F)cc1Cl
inactive: [3] | [5] | [9] | [11] | [15] | [20]
active: [1] 31.9 µM | [2] 36.5 µM | [4] 79.4 µM | [6] 42.6 µM | [7] 73.9 µM | [8] 50 µM | [10] 26.2 µM | [12] 24.4 µM | [13] 74.1 µM | [14] 15.8 µM | [16] 25 µM | [19] 49.2 µM | [17] 65.2 µM
